Laboratory results: PubChem BioAssay AID1259418 (Broad Institute, 2018)
The campaign covered roughly 3,400 compounds. About 840 (25%) were called active. Roughly 11% stayed inconclusive and do not appear here. The list is a sample of the results. Potency and affinity values are given separately. Unmarked numbers belong to inactive results.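 Rule for the calls: active = fitted half-maximal concentration of signal decrease at or below twice the sample's top tested concentration; inconclusive = flat curve between -70 and -30 percent, or poor fit; inactive = flat within 30 percent, signal rise, or potency above limit.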

experiment: inhibitors of Toxoplasma growth in IFN-γ-primed HeLa – cell-based, ME49Luc, luciferase, 72 h, dose response (AID 1259418); settings: T. gondii ME49Luc in IFN-y HeLa, active compounds read low, -100% = high-dose IFN-γ control wells; at 19.5 µM unless noted

| SMILES | max activity |
| --- | --- |
| COc1cccc(C(=O)Nc2ccc(-c3nc(-c4cc(C)ccc4C)co3)cc2)c1 | 7.15% [at 0.16 µM] |
| Cc1nnc(N2C[C@@H](Oc3ncccc3F)[C@@H]3OCCC[C@@H]32)s1 | 9.8% |
| COc1ccc(-c2nc3c(s2)CN(S(=O)(=O)c2ccc(OC)cc2)CC3)cc1 | 12.4% |
| COc1ccc(-c2nc3c(s2)CN(S(=O)(=O)c2ccc(C)cc2)CC3)cc1 | 9.64% [at 10 µM] |
| COc1ccc(S(=O)(=O)N2CCc3nc(-c4ccc(C)cc4)sc3C2)cc1 | -4.65% [at 2.6 µM] |
| COc1cccc(-c2nc3c(s2)CN(S(=O)(=O)c2ccc(C)c(C)c2)CC3)c1 | -17.2% [at 10 µM] |
| Cc1ccc(C)c(-c2coc(-c3ccc(NC(=O)COc4ccc(F)cc4)cc3)n2)c1 | 15.1% |
| N#Cc1ccc(S(=O)(=O)N2CCC(N3CCOCC3)CC2)cc1 | -17.4% [at 0.35 µM] |
| CCc1ccccc1NC(=O)CN1CCC2(CC1)N=C(c1ccc(Cl)cc1)C(=O)N2 | 13% |
| Cc1nc(-c2ccc(F)cc2)sc1-c1ccc(SCc2ccc(C(F)(F)F)cc2)nn1 | 6.62% [at 0.68 µM] |
| COc1ccccc1NC(=O)CN1CCC2(CC1)N=C(c1ccc(F)cc1)C(=O)N2 | 11.3% |
| Cc1ccc(N(Cc2nc(-c3ccc(OC(C)C)cc3)oc2C)S(=O)(=O)c2cccs2)cc1 | -11.4% [at 0.68 µM] |
| Cc1oc(-c2ccccc2)nc1CN(c1ccccc1)S(=O)(=O)c1cccs1 | 8.04% [at 0.68 µM] |
| Cc1ccc(-c2nc(CN(c3ccc(C)cc3)S(=O)(=O)c3cccs3)c(C)o2)cc1 | 12.6% [at 0.16 µM] |
| COc1ccccc1-c1nc(CSc2nc3c(c(=O)[nH]2)CN(Cc2ccc(F)cc2)CC3)c(C)o1 | 38.6% [at 5 µM] |
| Cc1ccc2c(c1C)-n1cccc1C1(CCN(C(=O)c3cccc(N(C)C)c3)CC1)N2 | -17.3% [at 0.35 µM] |
| COCCC(=O)N1C[C@H](OCc2ccccn2)[C@@H]2COC[C@@H]21 | 46.2% |
| COc1ccc(CCC(=O)N2CCC[C@@H]2C(=O)NCCc2csc(-c3ccccc3)n2)cc1 | 15.9% [at 2.6 µM] |
| COCCN1CCc2nc(SCc3nc(-c4ccc(C)cc4)oc3C)[nH]c(=O)c2C1 | -13.7% [at 2.6 µM] |
| COc1ccc(-c2nc(Cn3nnc(-c4nc(-c5cccc(C(F)(F)F)c5)no4)c3C)c(C)o2)cc1 | -6.58% [at 5 µM] |
| CCOc1ccc(NC(=O)Nc2ccc(-c3nc(-c4cccc(Br)c4)co3)cc2)cc1 | 4.75% [at 10 µM] |
| COc1ccc(-c2nc(Nc3cc(F)ccc3F)c3ccccc3n2)cc1 | 38% |
| COc1cccc(-c2nc3c(s2)CN(S(=O)(=O)c2ccc(F)cc2)CC3)c1 | 19.6% |
| COc1ccc(-c2nc3c(s2)CN(S(=O)(=O)c2ccc(CC(C)C)cc2)CC3)cc1 | -5.7% [at 10 µM] |
| CCOC(=O)C1CCC(CNC(=O)Nc2ccc(-c3nc(-c4cc(C)ccc4C)co3)cc2)CC1 (stereo not given) | 10.8% [at 0.16 µM] |

| SMILES | max activity |
| --- | --- |
| Cc1cc(C2CCCN2C(=O)Cn2nc(C(F)(F)F)cc2C)on1 (stereo not given) | 9.62% [at 0.16 µM] |
| Cc1ccc(-c2coc(-c3ccc(NC(=O)NC4CCCC4)cc3)n2)c(C)c1 | 13.7% |
| Cc1nc(OCC(=O)Nc2ccccc2F)c2ccccc2n1 | 19.1% [at 0.16 µM] |
| COCCN1CCc2nc(SCc3nc(-c4cccc(C)c4)oc3C)[nH]c(=O)c2C1 | 12% [at 0.16 µM] |
| Cc1ccc(C)c(NC(=O)CN2CCC3(CC2)N=C(c2cccc(F)c2)C(=O)N3)c1 | -32.1% |
| CCN1CCn2c(-c3cccc(F)c3)cnc2C12CCN(c1ncccn1)CC2 | 40.4% |
| COc1ccc(-c2nc(NC(C)c3ccccc3)c3ccccc3n2)cc1 (stereo not given) | 18.4% [at 5 µM] |
| COc1ccc(C(=O)N2CCC3(CC2)Nc2ccc(C)c(C)c2-n2cccc23)c(OC)c1 | -29.7% [at 0.16 µM] |
| Cc1ccc(C)c(-c2coc(-c3ccc(NC(=O)c4ccc(Br)o4)cc3)n2)c1 | 9.77% [at 10 µM] |
| CN1C(=O)CCc2cc(NC(=O)c3cccnc3)ccc21 | -16.3% [at 0.16 µM] |
| COc1ncccc1NC(=O)c1cc(-c2cnc(N3CCCC3)nc2)cn1CC1CC1 | 6% |
| O=C(NCc1ccc(F)cc1F)c1cc(-c2cnc(N3CCCC3)nc2)cn1CC1CC1 | -11.3% [at 0.038 µM] |
| COCCN1CCc2c(cnc(-c3cccnc3)c2C(=O)O)C1 | 17.7% [at 2.6 µM] |
| COC(=O)[C@@H]1C[C@@H](N(C)C)CN1S(=O)(=O)c1c(C)ccc2nsnc12 | 25.5% |
| Cc1ccc(-c2coc(-c3ccc(NC(=O)COc4ccc(F)cc4)cc3)n2)cc1 | -52.1% [at 0.68 µM] |
| O=C(NCc1ccc(F)cc1)Nc1ccc(-c2nc(-c3ccccc3)co2)cc1 | 16.3% [at 1.35 µM] |
| COc1ccc(C(=O)N2CCC(C(=O)NCCc3csc(-c4ccccc4)n3)CC2)cc1 | 12.2% [at 0.16 µM] |
| COc1cccc(C(=O)N2CCC(C(=O)NCCc3csc(-c4ccccc4)n3)CC2)c1 | -23.1% |
| CCOC(=O)C1CCN(C(=O)c2ccc(-c3csc(C4CC4)n3)cc2)CC1 | 40.1% |
| COc1ccc(-c2nc(N3CCN(c4cccc(C)c4)C(C)C3)c3ccccc3n2)cc1 (stereo not given) | 60.7% |
| Cc1ccc(-c2nc(Cn3nnc(-c4nc(-c5ccc(C(F)(F)F)cc5)no4)c3C)c(C)o2)cc1 | 11.8% [at 0.35 µM] |
| CCc1nc(OCC(=O)Nc2ccccc2C)c2ccccc2n1 | 13% [at 0.16 µM] |
| O=C(CCC1N=C2c3ccccc3N=C(SCc3ccccc3Cl)N2C1=O)NCc1ccco1 (stereo not given) | 35.4% [at 10 µM] |
| CCOC(=O)c1ccc(NC(=O)Nc2ccc(-c3nc(-c4ccc(C)cc4C)co3)cc2)cc1 | 15.1% [at 0.16 µM] |
| CCOc1ccc(NC(=O)Nc2ccc(-c3nc(-c4ccccc4)co3)cc2)cc1 | 55.1% |

| SMILES | max activity |
| --- | --- |
| COc1ccc2c(c1)NC1(CCN(C(=O)c3ccc(Br)o3)CC1)c1cccn1-2 | 8.21% [at 0.35 µM] |
| CC(C)(C)NC1=NCCNC12CCN(S(=O)(=O)c1ccc3c(c1)CCCC3)CC2 | -19.2% [at 0.35 µM] |
| COc1ccc(NC(=O)Nc2ccc(-c3nc(-c4ccccc4)co3)cc2)c(OC)c1 | 53.6% [at 10 µM] |
| O=C(CC(F)(F)F)N1C[C@@H]2[C@H](c3ccccc31)[C@H](CO)N2CC1CCOCC1 | 54.6% |
| Cc1oc(-c2ccccc2Cl)nc1Cn1c(=O)c2cccnc2n(-c2ccccc2)c1=O | 6.15% [at 5 µM] |
| O=C(CCC1Nc2c3ccccc3nc(=S)n2C1=O)N1CCN(c2ccccc2F)CC1 (stereo not given) | 35.9% |
| O=C(CC1Nc2c3ccccc3nc(=S)n2C1=O)N1CCN(c2cccc(C(F)(F)F)c2)CC1 (stereo not given) | 105% |
| Cc1ccc(Cl)cc1N1CCN(C(=O)CC2Nc3c4ccccc4nc(=S)n3C2=O)CC1 (stereo not given) | 25.8% [at 0.35 µM] |
| COc1cccc(N2CCN(C(=O)CC3Nc4c5ccccc5nc(=S)n4C3=O)CC2)c1 (stereo not given) | 50.6% |
| Cc1ccc(C)c(N2CCN(C(=O)CC3Nc4c5ccccc5nc(=S)n4C3=O)CC2)c1 (stereo not given) | 190% [at 10 µM] |
| COc1ccccc1CNC(=O)CCC1Nc2c3ccccc3nc(=S)n2C1=O (stereo not given) | 15% [at 2.6 µM] |
| Cc1cccc(-c2nc(Cn3nnc(-c4nc(-c5ccc(OC(F)(F)F)cc5)no4)c3C)c(C)o2)c1 | -4.39% [at 0.35 µM] |
| Cc1oc(-c2cccc(Cl)c2)nc1CSc1nc2c(c(=O)[nH]1)CN(Cc1ccccc1)CC2 | 20.2% [at 0.35 µM] |
| CCCc1cc(C2CCCN2C(=O)c2cc(C(F)(F)F)nn2C)no1 (stereo not given) | 13.3% [at 0.16 µM] |
| Clc1ccc(CNc2nc(SCc3ccccc3Cl)nc3ccccc23)cc1 | -19% [at 10 µM] |
| COc1ccc(CNc2nc(SCc3ccccc3F)nc3ccccc23)cc1 | 8.85% [at 0.68 µM] |
| Fc1ccccc1CSc1nc(NCc2ccco2)c2ccccc2n1 | 15% [at 2.6 µM] |
| Clc1ccccc1CSc1nc(NCCc2ccccc2)c2ccccc2n1 | 13.2% [at 5 µM] |
| Cc1nc(N2CCOCC2)nc2c1CCN(C(=O)C1CC1)CC2 | 58.7% |
| Clc1ccc(-n2ncc3c(NC4CCCCCCCCCCC4)ncnc32)cc1 | -21.9% [at 10 µM] |
| COC(=O)CC(=O)Nc1ccc(-c2nc(-c3ccc(C)cc3C)co2)cc1 | 87.6% |
| Cc1ccc(-c2coc(-c3ccc(NC(=O)c4ccccc4C)cc3)n2)cc1 | 104% |
| COc1cc(C(=O)Nc2ccc(-c3nc(-c4ccccc4)co3)cc2)cc(OC)c1OC | -19.1% [at 0.16 µM] |
| COc1ccccc1NC(=O)Nc1ccc(-c2nc(-c3ccc(C)cc3)co2)cc1 | -11.4% [at 0.35 µM] |
| Cc1ccccc1C(=O)Nc1ccc(-c2nc(-c3ccccc3)co2)cc1 | 95.8% [at 10 µM] |
